According to PubChem BioAssay AID485358 (National Center for Advancing Translational Sciences (NCATS), 2010):
About 1,800 (0.53%) of roughly 340,000 compounds were called active. This is one part of a sample in which actives are shown more often than they occur.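 The calls were made as follows: active = activation over 3 SD above normal in the single-dose calcium agonist read (cut at about 30% in these data); inactive = the rest.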

target: D(2) dopamine receptor (Homo sapiens) (UniProt P14416); assay: HTS Assay for Allosteric Agonists of the Human D2 Dopamine Receptor: Primary Screen for Agonists; conditions: HEK293 T-REx D2 cells, calcium flux agonist mode; at 2 µM; stronger effect = higher value; also: 0% is about no effect
Sequence (P14416 whole entry, looked up): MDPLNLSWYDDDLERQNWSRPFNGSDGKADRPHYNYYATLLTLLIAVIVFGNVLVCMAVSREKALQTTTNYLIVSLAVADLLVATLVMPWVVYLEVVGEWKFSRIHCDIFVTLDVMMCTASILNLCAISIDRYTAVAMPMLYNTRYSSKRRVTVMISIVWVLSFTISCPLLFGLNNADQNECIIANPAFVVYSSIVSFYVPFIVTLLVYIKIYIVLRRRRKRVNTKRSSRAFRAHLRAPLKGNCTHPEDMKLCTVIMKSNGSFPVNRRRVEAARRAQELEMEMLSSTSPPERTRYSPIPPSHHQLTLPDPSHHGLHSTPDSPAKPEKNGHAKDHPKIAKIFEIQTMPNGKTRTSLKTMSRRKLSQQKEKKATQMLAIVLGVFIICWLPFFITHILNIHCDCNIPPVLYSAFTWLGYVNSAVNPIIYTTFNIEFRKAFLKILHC
From the text: NIH Chemical Genomics Center [NCGC] NIH Molecular Libraries Probe Centers Network [MLPCN] MLPCN Grant: NS064831-01 Assay Submitter (PI): David Sibley Dopamine receptors (DARs) are involved in the etiology and/or therapy of a number of neuropsychiatric and endocrine disorders. For instance, all receptor-based antiparkinsonian drugs work via stimulating the D2 DAR subtype whereas all FDA-approved antipsychotic agents are antagonists of this receptor. […] There are three different types of allosteric modulators that we are seeking, two of which will stimulate or augment receptor signaling, allosteric agonists and potentiators, while the third, allosteric antagonists, will attenuate receptor signaling. The present primary screening assay measures compound agonism by tracking calcium flux in a […], inducible Hek293 Trex D2 cell line.
Freshly passaged cells are plated in 1536 well black, clear bottom plates at a density of 4000 cells/well in 3 ul of complete media containing 1x tetracycline inducer. After an overnight incubation at […] in 5% CO2, cells are loaded with 2 ul of the no wash Calcium Assay Kit (ABD Bioquest) and incubated at room temperature for 30 to 90 minutes. Agonist read: A 10 cycle (1 second/cycle) baseline measurement is taken and then the FDSS online 1536 pintool delivers 23 nl of compound library (as well as dopamine controls) to the plate. The plate is measured for kinetically at 1 cycle/sec for 180 seconds and is considered to be the agonist portion of the assay (eg, compounds which activate a positive calcium response during this portion are flagged as potential agonists). Following the 180 second read, 1 ul of either an EC20 (positive modulation assay) or EC80 (negative modulation assay) is delivered by an onboard pipette head. Measurements are taken kinetically for an additional 180 seconds.

Structure (SMILES) | activation
O=C(O)/C=C/c1ccc(S(=O)(=O)N2CCCCCC2)cc1 | 19.8% (inactive)
Oc1ccc(CN2CCN(c3ncccn3)CC2)cc1 | 84.4% (active)
CCOC(=O)c1nnn2c3ccccc3c(=O)n(C)c12 | 0.451% (inactive)
CCOc1ccc(CNC(=O)c2cccc(Nc3nc4ccccc4n4nnnc34)c2)cc1OC | 0.495% (inactive)
CCOc1ccccc1C(=O)NC1(C(F)(F)F)NC(=O)N(CCc2ccc(OC)c(OC)c2)C1=O (centres undefined) | -1.49% (inactive)
CCOC(=O)c1c(C)[nH]c(C)c1S(=O)(=O)NCC(=O)NCc1cccc(C)c1 | 0.112% (inactive)
CCOc1cc(-c2nnc(SCC(=O)NC3CCCC3)nc2-c2ccc(OC)c(OCC)c2)ccc1OC | 0.392% (inactive)
CCc1ccc(CN(Cc2ccco2)C(=O)c2ccccc2Cl)cc1 | 0.564% (inactive)
O=C(/C=C/c1cn(CC(O)CN2CCc3ccccc32)c2ccccc12)c1ccc(Br)cc1 (centres undefined) | 2.61% (inactive)
O=C(NCCCN1CCN(c2ccccc2F)CC1)C1CCC(=O)N1C1CCCCC1 (centres undefined) | 68.8% (active)
O=C(NCc1ccccc1)C1CCN(S(=O)(=O)c2ccc3[nH]c(=O)ccc3c2)CC1 | -1.06% (inactive)
O=c1cc(CCl)nc2scc(-c3ccccc3)n12 | 39.4% (active)
CCOC(=O)N1CCN(c2c(NCCN3CCN(c4ccccc4F)CC3)c(=O)c2=O)CC1 | 10.4% (inactive)
Cn1c(CCN2CCCCCC2)nc2cc(NC(=O)Nc3ccccc3)ccc21 | 1.58% (inactive)
Cc1ccccc1Nc1nc(N)nc(CSc2ccccc2)n1 | 0.151% (inactive)
COc1ccc(NC(=O)NC(C)c2c(-n3cccc3)sc(C)c2C)cc1OC (centres undefined) | 0.829% (inactive)
COc1ccc(CCNC(=O)c2cc3cccc4c3n2CC(C)S4)c(OC)c1OC (centres undefined) | -0.932% (inactive)
CCOc1ccc(N(CC)C(=O)c2noc3c2COc2ccc(C)cc2-3)cc1 | 0.123% (inactive)
O=C(CN1CCN(c2cccc(Cl)c2)CC1)Nc1ccc(S(=O)(=O)N2CCOCC2)cc1 | 56.5% (active)
O=C(CSC1CC(=O)N(CCc2ccccc2)C1=O)Nc1ccc(Cl)cc1 (centres undefined) | 49.2% (active)
CCn1c(=O)cc(OCC(=O)Nc2cc(Cl)c(OC)cc2OC)c2ccccc21 | -0.253% (inactive)
CO/N=C/c1cn(-c2ccc(Cl)cc2)nn1 | 33.3% (active)
Cc1ccc(Cl)cc1NC(=O)CSc1nccn1C | -0.262% (inactive)

Structure (SMILES) | activation
CCCc1nc2c(c(=O)c3ccccc3n2C)c(=O)n1C1CCCCCC1 | 38.8% (active)
Cc1cc(C)cc(NC(=O)CSc2oc(-c3ccccc3)nc2S(=O)(=O)c2ccc(Cl)cc2)c1 | -0.364% (inactive)
c1ccc(-c2cnc(CN3CCN(c4ccccc4)CC3)o2)cc1 | 40% (active)
Cc1cccc(OCC(O)CN2CCN(CCN3C(=O)c4cccc5cccc(c45)C3=O)CC2)c1C (centres undefined) | -0.617% (inactive)
Cc1nc2nc(SCC(=O)NC3CCC(C)CC3)nn2c(C)c1Cc1ccccc1Cl (centres undefined) | -0.0264% (inactive)
O=CN1CCN(C(=O)c2ccc(Br)o2)CC1 | 0.34% (inactive)
CCNS(=O)(=O)c1ccc(NC(=O)CSc2nc(-c3ccco3)cc(C(F)(F)F)n2)cc1 | -0.45% (inactive)
Cc1ccccc1N1CCN(CCCOc2ccc3c(C)cc(=O)oc3c2)CC1 | 80.1% (active)
CS(=O)(=O)N1CCN(CC(=O)NC2CCCC2)CC1 | -0.0909% (inactive)
COc1ccc(-c2nc3nc(C)cc(C)n3c2Nc2c(C)cccc2C)cc1 | 2.98% (inactive)
CCCCCc1c(C)nc(N2CCN(Cc3ccc4c(c3)OCO4)CC2)[nH]c1=O | 0.0879% (inactive)
Cc1cccc(S(=O)(=O)c2cn(Cc3ccccc3)c3cc(N4CCOCC4)c(F)cc3c2=O)c1 | -0.108% (inactive)
Cc1cc(C)c(/C=C2\C(=O)Nc3ccccc32)[nH]1 | 39.4% (active)
CCOc1ccccc1N1CCN(C(=O)COc2ccc3c(C)cc(=O)oc3c2)CC1 | -0.577% (inactive)
N#C/C(=C/c1ccc(N2CCCCC2)o1)C(=O)NCCc1c[nH]c2ccccc12 | 38.7% (active)
O=C(C(c1ccccc1)c1ccccc1)N1CCN(CC(O)COc2ccccc2)CC1 (centres undefined) | -0.117% (inactive)
O=C(Cc1ccc(Br)cc1)N1CCN(c2ccccn2)CC1 | 0.551% (inactive)
c1cnc(N2CCN(c3ccc4ccccc4n3)CC2)nc1 | 0.566% (inactive)
CCOc1ccc(N(Cc2ccccc2)C(=O)c2nc(S(C)(=O)=O)ncc2Cl)cc1 | 10% (inactive)
Cc1ccc2ncc(C(=O)Nc3ccc(OC(F)(F)F)cc3)c(=O)n2c1 | -0.574% (inactive)
N#C/C(=C/c1ccc(N2CCOCC2)o1)C(=O)N1CCOCC1 | 7.75% (inactive)
Cn1c(=O)c2sccc2n2c(CCC(=O)NCc3ccccc3Cl)nnc12 | -0.258% (inactive)
CCOC(=O)C(Cc1ccccc1)NC(=O)CCc1c(C)nc2c(c(C)nn2-c2ccc(C)c(C)c2)c1C (centres undefined) | 3.29% (inactive)

Structure (SMILES) | activation
Cc1ccc(NC(=O)C2CCCN(S(=O)(=O)c3c(C)noc3C)C2)c(C)c1 (centres undefined) | -0.264% (inactive)
CCCCNC(=O)CSc1nc2cc3c(cc2c(=O)n1CCCCCC(=O)NCc1ccc2c(c1)OCO2)OCO3 | 0.322% (inactive)
Oc1c(C(c2ccc(F)cc2)N2CCN(Cc3ccccc3)CC2)sc2nc(-c3ccco3)nn12 (centres undefined) | 0.375% (inactive)
CCCCc1nn2c(=O)cc(COC(=O)c3ccc(NC(=O)c4ccccc4C)cc3)nc2s1 | 8.52% (inactive)
O=C(c1cc2ccccc2o1)N1CCN(Cc2ccccc2)CC1 | 0.213% (inactive)
O=C(OCc1nc2ccccc2[nH]1)C1CCCCC1 | 41.5% (active)
O=C(c1ccco1)N1CCN(C(=O)c2ccc(COc3ccc(F)cc3)o2)CC1 | -1.15% (inactive)
O=C(CCN1CCN(C/C=C/c2ccccc2)CC1)Nc1ccccc1Cl | 76% (active)
CCN(CC)c1ccc2oc(=O)c(C)nc2c1 | 33.2% (active)
Cc1cc(C)cc(NC(=O)COc2coc(CN3CCN(c4ccccc4)CC3)cc2=O)c1 | 5.66% (inactive)
CCOC(=O)N1CCN(Cc2nc3cc(NC(C)=O)ccc3n2C)CC1 | 0.585% (inactive)
CCC(=O)Nc1ccc2c(c1)nc(CCN1CCN(c3ccccn3)CC1)n2C | 78.2% (active)
Cc1cccc(CC(=O)N2CC(=O)Nc3ccc(F)cc3C2c2ccccc2)c1 (centres undefined) | -0.521% (inactive)
Cc1ccc(OCC(O)CN2CCN(CC(O)COc3ccc(C)cc3Cl)CC2)c(Cl)c1 (centres undefined) | 0.53% (inactive)
CC(C)OP(=O)(OC(C)C)C(Nc1ccccc1)c1cccc([N+](=O)[O-])c1 (centres undefined) | -2.16% (inactive)
O=C(COc1coc(CN2CCN(c3ccccc3)CC2)cc1=O)N1CCc2ccccc21 | -0.514% (inactive)
CCn1c(=O)c(=O)n(CC)c2cc(N3CCCCC3)c(NC(=O)c3cccc(F)c3)cc21 | -0.09% (inactive)
CCC(=O)Nc1cccc(C(=O)OCc2cc(=O)n3nc(CC)sc3n2)c1 | 3.26% (inactive)
O=C(NCC(c1ccco1)S(=O)(=O)c1cccs1)c1ccc(F)cc1 (centres undefined) | 0.728% (inactive)
COc1ccccc1CN1CCC(CNC(=O)c2cnn(-c3cccc(Cl)c3)c2C2CCN(C(=O)OC(C)(C)C)CC2)CC1 | 1.52% (inactive)
CCn1c(=O)cc(OCC(=O)NCCCN2CCN(c3cccc(Cl)c3)CC2)c2ccccc21 | 72.9% (active)
COc1ccc(CN2CC(C(=O)NCCN3CCN(c4ccccc4F)CC3)CC2=O)cc1 (centres undefined) | 0.792% (inactive)
O=C(CN1CCN(c2ccccn2)CC1)NCc1cccs1 | 18.2% (inactive)

Structure (SMILES) | activation
CCN(CCCNC(=O)CSc1cc(=O)n(C)c2cc(Cl)ccc12)c1cccc(C)c1 | 0.221% (inactive)
O=C(CN1CCN(c2ccccn2)CC1)NC1CCCCC1 | 67.6% (active)
CCOc1ccc(NC(=O)Cn2cc(C(=O)c3ccc(C)cc3)c(=O)c3cc4c(cc32)OCCO4)cc1 | -0.524% (inactive)
Cc1cc(C)cc(NC(=O)Cn2c(=O)c3ccccc3n3nncc23)c1 | 0.456% (inactive)
COc1ccccc1-c1noc(-c2ccc(NCc3ccccc3)c([N+](=O)[O-])c2)n1 | -0.924% (inactive)
Cc1c(Cl)cccc1NC(=O)CCC(=O)N/N=C/c1ccco1 | 0.478% (inactive)
Cc1cccc(NC(=O)CN(c2ccc(C(C)C)cc2)S(=O)(=O)c2c(C)nn(C)c2C)c1C | 0.387% (inactive)
CCOc1cccc(CC(=O)N2CCc3c([nH]c4ccccc34)C2c2ccc(F)cc2)c1OCC (centres undefined) | -0.484% (inactive)
Cc1nn(C)cc1N1C(=O)c2cccc3c(N)ccc(c23)C1=O | 74% (active)
CCCCCn1c(=O)[nH]c2cc(C(=O)NCCCN3CCCCC3C)ccc2c1=O (centres undefined) | 1.64% (inactive)
N#C/C=C/N1CCN(Cc2ccc3c(c2)OCO3)CC1 | 0.771% (inactive)
CC(C)CCN1CCN(C/C=C/c2ccco2)CC1CCO (centres undefined) | -3.43% (inactive)
COc1cc(OC)cc(C(=O)N[C@H](C(=O)Nc2nc3ccccc3[nH]2)C(C)C)c1 | 0.237% (inactive)
COC(=O)c1ccc(-c2nc3cc(NC(C)=O)ccc3o2)cc1 | -2.97% (inactive)
COc1ccccc1CNc1ccc(-c2nc(-c3ccccc3C)no2)cc1[N+](=O)[O-] | 2.39% (inactive)
CCOc1cc2[nH]c(=S)n(CCCN3CCCC3=O)c(=O)c2cc1OCC | -1.56% (inactive)
COc1ccc(C2=NC3(CCCCC3)N(CC(=O)Nc3ccc(C(C)C)cc3)C2=O)cc1 | -0.0796% (inactive)
CC(C)c1ccc(C2CC(=O)N3CN(C4CCCCC4)CSC3=C2C#N)cc1 (centres undefined) | 0.111% (inactive)
CC1=Nc2cc(C(=O)NCc3ccc(C)cc3)ccc2Sc2ccc(Cl)cc21 | 0.834% (inactive)
CCO[C@@H]1OC(C(=O)NCc2nc3ccccc3[nH]2)=C[C@H](C2CCCCC2)[C@H]1CCCO | -0.239% (inactive)
